Screening results deposited in PubChem by University of Kansas High Throughput Screening Laboratory.
The full list was thinned out, with hits kept by preference.
Pf apPOL inh – Pf-apPOL DNA polymerase inhibition; 210,000 tested, 0.25% active; AID 1794808; inhibition, % at 10 µM; Recombinant Pf-apPOL, molecular beacon fluorescence, 1.5 h
mHTT-CaM PPI inh – disrupts binding of mutant huntingtin to calmodulin. P42858. AlphaScreen His-mHTT/GST-CaM binding, luminescence. inhibition, % at 15 µM. 190,000 tested, 3.6% active;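 also: 0% = both proteins with DMSO and 100% = one protein alone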
An asterisk follows results filed as active; . = no result given. Rule as the data show it: active = inhibition above about 50%; inactive = the rest.

SMILES | Pf apPOL inh | mHTT-CaM PPI inh
CN(C)CCNC(=O)CCS(=O)(=O)Cc1ccccc1Cl | -14.9 | -2.0
CCN1c2cc(C)ccc2-n2cccc2C12CCN(C(=O)NCC(=O)OC)CC2 | -2.4 | 75.6*
CCCCOc1ccc(-c2nc(C=Nc3cc([N+](=O)[O-])ccc3C)c(O)o2)cc1 | -0.5 | 3.0
Cn1nc(C(=O)NCc2ccccc2)c2c1CCN(C(=O)c1ccccc1Cl)C2 | -9.8 | 34.2
Cc1ccc2ccc(C(Nc3ccccn3)c3cccc(O)c3)c(O)c2n1 (stereo not drawn) | -15.6 | 76.0*
CNc1nccc(N2CCC(CC(=O)NCCOC)CC2)n1 | 1.0 | -2.0
COc1ccccc1NS(=O)(=O)c1ccc(Cl)c(C(=O)Nc2ccc(Cl)cc2)c1 | 19.7 | 15.0
COc1ccc(N(C(=O)c2ccccc2)C2C=CS(=O)(=O)C2)cc1 (stereo not drawn) | -10.8 | 1.0
Cc1ccccc1CS(=O)(=O)CCC(=O)NCc1ccccc1Cl | -14.7 | 1.0
COc1ccc(Cl)cc1C(=O)Nc1nc2ccc(S(C)(=O)=O)cc2s1 | 0.9 | 1.0
CC1=CCC(C(=O)O)C(C(=O)Nc2ccc([N+](=O)[O-])cc2)C1 (stereo not drawn) | 1.1 | 3.7
O=c1cc(CN2CCN(c3ccccn3)CC2)cc[nH]1 | 1.3 | -15.8
O=C1CCCC2=C1C(c1cccs1)c1c(nc(SCc3ccccc3F)[nH]c1=O)N2 (stereo not drawn) | -4.9 | 41.0
Cc1ccc2c(nc3s/c(=C\c4cn(CC(=O)O)c5ccccc45)c(=O)n32)c1C | 1.6 | 27.0
CCC(=O)N1CCCC(c2ccnc(-c3ccc(F)cc3)n2)C1 (stereo not drawn) | -18.1 | 75.8*
COCOCCn1cc(CN2CCS(=O)(=O)N(Cc3ccc(-c4ccc(F)cc4)cc3)C(CC(C)C)C2=O)nn1 (stereo not drawn) | -10.2 | 69.4*
CCCCSc1nnc2c(n1)OC(c1ccncc1)Nc1ccccc1-2 (stereo not drawn) | 3.8 | 8.0
CC(=O)Nc1cccc(N=Cc2cc(Cc3ccccc3Cl)ccc2O)c1 | 2.0 | 47.0
COc1cc(C(CCN2CCCC2)c2c(OC)cc(OC)c3ccc(=O)oc23)cc(OC)c1OC (stereo not drawn) | -2.7 | 8.4
CC1=NN(c2ccccc2)C(=O)/C1=C/c1ccc(N2CCOCC2)cc1 | 7.0 | 78.0*
CCOc1ccc2oc(=O)c(-c3ccc(OC)c(OC)c3)c(C)c2c1 | -2.9 | 1.4
O=C(Cc1ccccc1)Nc1ccccc1NC(=O)Cc1ccccc1 | -7.2 | 1.7
Cc1cccc2c1NC(c1ccc([N+](=O)[O-])cc1)C1CC=CC21 (stereo not drawn) | 2.9 | 17.0
COc1cccc(C(=O)Oc2ccc3c(=O)c(-c4ccc(Cl)cc4)coc3c2)c1 | -0.2 | 2.5
Cc1nc2c(C(=O)NCC3CCCO3)cnn2c(C)c1Cc1cccc(Br)c1 (stereo not drawn) | -3.7 | 96.0*
SMILES | Pf apPOL inh | mHTT-CaM PPI inh
Cc1nc2c(C(=O)NC3CCCCC3C)cnn2c(C)c1Cc1ccccc1 (stereo not drawn) | -7.8 | 16.0
O=C(Cn1ccn2nc(-c3ccccc3)cc2c1=O)NCc1ccccc1Cl | -5.9 | -12.3
Oc1cc2c(cc1C(c1ccc3c(c1)OCO3)N1CCOCC1)OCO2 (stereo not drawn) | . | 94.5*
Cc1nc(-c2cccc(F)c2)sc1C(=O)N1CCCC1 | -7.8 | -6.3
COc1ccc(NCc2ccc([N+](=O)[O-])s2)cc1OC | 4.3 | 65.1*
CC1(C)CC(=O)C2=C(C1)N(c1ccc(Br)cc1)C(N)=C(C#N)C2c1cccs1 (stereo not drawn) | -2.7 | 42.0
COc1ccc(Nc2ccc(C(F)(F)F)cc2[N+](=O)[O-])cc1 | 0.4 | 53.0*
Cc1cccc(N(C)C(=O)CN(C)S(=O)(=O)c2ccc3[nH]c4c(c3c2)CCCC4)c1 | -3.6 | 62.3*
Cc1c(C(C)(C)C)sc(=NS(=O)(=O)c2cccc([N+](=O)[O-])c2)n1C | -3.7 | 29.0
CC1(C)Cc2c(sc3nc(NN)nc(NN)c23)CO1 | -1.5 | 100.3*
CCOC(=O)c1cc(C)nc(Sc2ccccc2NC(=O)c2cccs2)c1C#N | -4.2 | .
COC(=O)c1cnc2nc(C)ccc2c1Nc1ccc(Br)cc1 | -3.0 | 58.0*
O=C(Nc1cccc2cccnc12)c1cccc([N+](=O)[O-])c1 | 1.2 | -1.0
CC(C)CN1CCn2cc(C(=O)N3CCN(c4ccccc4Cl)CC3)nc2C1 | -4.2 | 45.7
Cc1ccc(N(C)S(=O)(=O)c2ccc3[nH]cc(C(=O)N4CCCCCC4)c(=O)c3c2)cc1C | -7.1 | 58.0*
Brc1cncc(Br)c1 | . | -6.6
N#CCCNNC1=NS(=O)(=O)c2ccccc21 | . | -10.9
FC(F)(F)c1cnc(N2CCC(n3cccc3)CC2)c(Cl)c1 | -0.3 | .
CSc1nnc2c(n1)OC(c1ccccc1O)Nc1ccccc1-2 (stereo not drawn) | 2.2 | -4.0
COc1cccc(NC(=O)Cn2c(-c3ccccc3F)nc3ccccc3c2=O)c1 | -0.9 | 4.0
CCc1nc(-c2ccccc2O)n(-c2ccccc2)n1 | -7.9 | 2.1
CN(C)C=CC=C1CCCC1=O | 89.3* | .
N#Cc1c(C(F)(F)F)cc(-c2ccccc2)nc1SCC(N)=O | 65.3* | -1.0
CC(C)C(=O)NC(c1cccs1)c1cc([N+](=O)[O-])c2cccnc2c1O (stereo not drawn) | -4.7 | 100.0*
Cc1cccc(N2CCN(C(=O)c3ccc(N4CCNC(c5ccccc5)C4)nc3)CC2)c1 (stereo not drawn) | -4.2 | 64.8*
SMILES | Pf apPOL inh | mHTT-CaM PPI inh
CN1CCN(c2ccc(/C=C(\C#N)c3nc4ccccc4[nH]3)cc2[N+](=O)[O-])CC1 | -5.0 | 30.7
CNC(=O)N1CCc2nc(-c3ccccc3)ncc2C1 | -0.7 | -5.7
Nc1ccc(Nc2ccc(N)cc2S(=O)(=O)O)cc1 | . | 97.5*
COc1ccc(C(=O)N2CCC(c3noc(-c4ccccc4C)n3)CC2)cc1 | 1.6 | -1.8
CCn1ccc2oc(C)c(C(=O)N3CCN(c4ccccc4Cl)CC3)c2c1=O | 0.2 | 77.1*
COc1cc(C=O)ccc1OCCCOc1ccc(Cl)cc1 | -4.2 | -40.8
CNC(=O)c1c(NC(C)=O)sc2c1CCCCC2 | -39.6 | -2.5
CC1=NN(C(=O)c2ccccc2Cl)C(O)(c2ccc(Cl)cc2)C1 (stereo not drawn) | -6.4 | 15.0
Cc1nc(CCNC(=O)C2CCCN2S(=O)(=O)c2ccc(C(C)(C)C)cc2)cs1 (stereo not drawn) | -6.2 | 12.2
COC(=O)[C@H](CC(C)C)N(CCc1cn(Cc2ccc(C)cc2)nn1)S(=O)(=O)c1ccc(F)cc1Br | 2.2 | 71.8*
Cc1ccsc1C1C2=C(CC(C)(C)CC2=O)Nc2ncnn21 (stereo not drawn) | 1.0 | 87.3*
Cc1ccc(NC(=O)C2CC(=O)N(c3ccccc3)C2)cc1C (stereo not drawn) | -5.1 | -3.6
N#COc1ccc(Oc2ccc(OC#N)cc2)cc1 | -29.4 | 96.8*
O=C(NC(Nc1ccc(Br)cc1)C(=O)c1ccccc1)c1cccs1 (stereo not drawn) | -1.5 | 63.0*
Fc1ccc(C2=CC(c3cc(Br)ccc3F)n3nnnc3N2)cc1 (stereo not drawn) | 5.5 | 0.0
CC(=O)Nc1nc(-c2ccccc2)c(-c2ccccc2)o1 | -6.3 | 23.8
CC1=CC(=NS(=O)(=O)c2cccc([N+](=O)[O-])c2)C=CC1=O | -7.1 | 84.0*
